Test results: PubChem BioAssay (Tox21)
Active and inactive are the calls of the source. Calls follow the shape of the dose curve; as a rule, active = well fitted curve in the direction sought with a large enough effect in the repeat runs; inconclusive = weak or mixed curves; inactive = flat fitted curve, though single readings scatter.

Test: qHTS assay to test for compound auto fluorescence at 460 nm (blue) in HEK293 cells (AID 720678)
Conditions: blue autofluorescence 405/460 nm; series mostly up to 91.3 µM
Excerpt: National Center for Advancing Translational Sciences [NCATS]
NIH Chemical Genomics Center [NCGC]
U.S. Environmental Protection Agency [EPA]
National Institutes of Environmental Health Sciences [NIEHS]
National Toxicology Program [NTP]
U.S. Food and Drug Administration [FDA]
Compound auto fluorescence often interferes with screening of the compound library against various biological targets and signaling pathways. Some of these compounds may have fluorophoric properties. Such properties may interfere with the assay outputs resulting in false positives and/or negatives. To decrease such complications and ensure the compound activities are relevant in terms of biological response, the Tox21 10K compound library was screened for auto fluorescence.
From the fluorophores used as reporter signals in our screening assays, the auto fluorescence equivalencies of compounds against three fluorophores have been evaluated: Triamterene, Fluorescein and Rose Bengal sodium for blue, green and red fluorescence, respectively. The fluorescence intensities were measured using Excitation/Emission wavelengths at 405/460nm, 485/535nm and 540/590nm for blue, green and red labels, respectively. This assay includes the blue fluorescence data.
Tox21 Assay Protocol Summary:
2,000 HEK293 cells in 5 uL of culture medium containing 10% dialyzed FBS per well were dispensed into black wall/clear bottom 1536-well plates using a Multidrop Combi Dispenser (Thermo Scientific). The assay plates were incubated for 4-5 hr at 37C to allow cell attachment to the well bottom, followed by the transfer of 23 nL compound or DMSO vehicle by a pintool work station (Kalypsys, San Diego, CA). After the assay plates were incubated overnight at 37C and 5% CO2, fluorescence intensities in the assay plates were measured by an Envision (PerkinElmer, Shelton, CT) plate reader using three labels for measuring blue, green and red fluorescence at […] 460, 535 and 590nm respectively.
In the case of `Cc1occc(=O)c1O`, the outcome is reported as “inactive”. With `O=C(CC(C(=O)OC1CCCCC1)S(=O)(=O)O)OC1CCCCC1` (stereo not given) the outcome was “inactive”. For `CCCSc1ccc2nc(NC(=O)OC)[nH]c2c1`, the outcome was “inactive”. For `c1ccc2scnc2c1`, the outcome was “inactive”. In the case of `CCCCCCOCCO`, the outcome is reported as “inactive”. With `CCOC(=O)NNc1nncc2ccccc12` the outcome was “inactive”. In the case of `O=S1(=O)CC=CC1`, the outcome is reported as “inactive”. For `C[C@H]1C[C@@H]2[C@H]([C@@H](O)C[C@@]3(C)[C@H]2CC[C@]3(O)C(=O)CO)[C@@]2(C)C=CC(=O)C=C12`, the outcome was “inactive”. With `CCCCCC(N)=O` the outcome was “inactive”. For `CC(C)(N)CO`, the outcome was “inactive”. For `C/C=C1/CC2C=CC1C2` (stereo not given), the outcome was “inactive”. In the case of `C=C(C)C(=O)Nc1ccc(Cl)c(Cl)c1`, the outcome is reported as “inactive”. In the case of `Oc1cccc2ccccc12`, the outcome is reported as “inactive”. With `CCCCCCCCCCCCS` the outcome was “inactive”. For `CCCCCC/C(C=O)=C\c1ccccc1`, the outcome was “inactive”. For `COc1ccc2cc([C@H](C)C(=O)O)ccc2c1`, the outcome was “inactive”. In the case of `FC(F)(F)c1ccc(Cl)c(Cl)c1`, the outcome is reported as “inactive”. In the case of `Cc1cccc(O)c1`, the outcome is reported as “inactive”. For `Cc1ccc(N(C)C)cc1`, the outcome was “inactive”. For `CC1CCC2CC1C2(C)C` (stereo not given), the outcome was “inactive”. With `O=C(O)[C@H](O)[C@@H](O)[C@H](O)[C@H](O)CO` the outcome was “inactive”. In the case of `CCc1ccc(CCOc2ccc(CC3SC(=O)NC3=O)cc2)nc1` (stereo not given), the outcome is reported as “inactive”. In the case of `CC(C)CC(=O)CC(C)C`, the outcome is reported as “inactive”. For `O=P(OC(CCl)CCl)(OC(CCl)CCl)OC(CCl)CCl`, the outcome was “inactive”. In the case of `N[C@@H](Cc1cc(I)c(Oc2cc(I)c(O)c(I)c2)c(I)c1)C(=O)O`, the outcome is reported as “inactive”. With `CC[C@H](C)C(=O)O[C@H]1C[C@@H](C)C=C2C=C[C@H](C)[C@H](CC[C@@H]3C[C@@H](O)CC(=O)O3)[C@H]21` the outcome was “inactive”. With `NNc1nncc2ccccc12` the outcome was “inactive”. For `CCCCCCCCCCCCOCCO`, the outcome was “inactive”. For `O=C(O)CCCC[C@@H]1SC[C@@H]2NC(=O)N[C@@H]21`, the outcome was “inactive”. In the case of `CC(=O)Nc1cccc(O)c1`, the outcome is reported as “inactive”. In the case of `COc1ccc(NC(C)=O)cc1N`, the outcome is reported as “inactive”. With `Cc1ccc2oc(=O)ccc2c1` the outcome was “inactive”. For `CC1CCC(C(C)C)C(O)C1` (stereo not given), the outcome was “inactive”. With `O=C(O)CCCCCCCCCCC(=O)O` the outcome was “inactive”. In the case of `OCCOCCOCCO`, the outcome is reported as “inactive”. In the case of `CCc1cccc(C)c1N`, the outcome is reported as “inactive”. In the case of `O=C(O)c1ccccc1C(c1ccc(O)cc1)c1ccc(O)cc1`, the outcome is reported as “inactive”. In the case of `CCN(CC)CCCC(C)Nc1ccnc2cc(Cl)ccc12` (stereo not given), the outcome is reported as “inactive”. For `ON=C1CCCCC1`, the outcome was “inactive”. In the case of `CC(=O)CC(=O)Nc1ccccc1`, the outcome is reported as “inactive”.
